SMILES strings stand for the structures. Hit rate of the full screen: of about 13,000 compounds, about 3,200 (25%) showed an effect of 50% or more. The list shows a part of the results.

The test concerns P. falciparum stage V gametocytes. Also on record: BacTiter-Glo ATP luminescence viability of purified stage V gametocytes in 384-well plates, per cent inhibition versus DMSO. To be noted: 48 h, 5 µM; inhibitor.
For `Cc1cccc2nc(-c3ccc(-c4ccc(C(=O)NCCN5CCCC5)cc4)s3)[nH]c12` [TCMDC-132316], the “% Inhibition” value is listed as 46.47%.
In the case of `CN1CCC(C(=O)N(Cc2ccc(-c3ccc(CNCCc4ccccc4)cn3)cc2)C2CCN(Cc3ccccc3)CC2)CC1` [TCMDC-141552], the “% Inhibition” value is recorded as 110.4%.
Next, `O=C(Nc1ccc(-n2ccc(C(F)(F)F)n2)cc1)c1cccs1` [TCMDC-125785]: 28.31%; `C=CCc1ccc(C2CCN(CCCCNC(=O)c3ccc(NC(=O)c4ccc(Cl)cc4)cc3)CC2)cc1` [TCMDC-138355]: 87.45%.
With `Cc1[nH]c(C)c(-c2ccc(-c3ccc(C(F)F)cc3)nc2)c(=O)c1Cl` [TCMDC-132329] the figure was 58.86%.
Next, `O=S(=O)(NC1CCN(c2ccnc3cc(Cl)ccc23)C1)c1cccs1` (stereo not drawn) [TCMDC-133398]: 1.762%; `CN(CCCCCNC(=O)/C=C/c1ccc(Cl)c(Cl)c1)CCc1c[nH]c2ccccc12` [TCMDC-139327]: -26.77%; `Cc1csc(NC(=O)c2cn(-c3ccccc3)nc2-c2cccs2)n1` [TCMDC-124531]: 15.91%.
`Cc1[nH]c(C)c(-c2ccc(OCc3ccc(OC(F)(F)F)cc3)nc2)c(=O)c1Cl` [TCMDC-135271]: the “% Inhibition” value was 11.85%.
Turning to `CCc1nc(N)nc(N)c1-c1ccc(F)cc1` [TCMDC-137722], the “% Inhibition” value turned out to be 5.569%.
With `O=C(NCCCCN1CCC(O)(c2ccc3c(c2)OCO3)CC1)c1ccc(NC(=O)c2ccc(Cl)cc2)cc1` [TCMDC-138356], the “% Inhibition” value was -1.021%.
With `O=C(NC1CCCCC1)N(CCCn1ccnc1)Cc1csc(-c2ccc(CNCc3ccccc3)cc2)n1` [TCMDC-141645] the figure was 7.097%.
Next, `Cc1ccc(Nc2nc(C)cc(NC3CCN(C)CC3)n2)cc1` [TCMDC-133997]: 39.13%; `O=C(CCn1cncn1)N1CCCC(c2[nH]c3ccccc3c2-c2ccncc2)C1` (stereo not shown) [TCMDC-125377]: -42.34%.
With `Cc1ccc2cc(NC(=O)CCCCCCCON3C(N)=NC(N)=NC34CCCCC4)ccc2n1` [TCMDC-140377] the figure was 0.7997%.
Consider `CN(c1ccccc1C(=O)Nc1cc(Cl)ccc1Oc1ccccc1)S(=O)(=O)c1ccccc1` [TCMDC-124364], for which the “% Inhibition” value is 33.71%.
Take `O=C(Nc1cccc(C(F)(F)F)c1)c1cccc(S(=O)(=O)NCC2CCCN(CC3CCCCC3)C2)c1` (stereo not shown) [TCMDC-132770]: the “% Inhibition” value is 87.2%.
Next, `COc1ccc2nccc([C@@H](O)CN3CCC(NCc4nc5c(C#N)cccc5[nH]4)CC3)c2c1` [TCMDC-141116]: -34.83%; `O=C(CCN1CCCCC1)Nc1ccc(Nc2nccc(NCC(O)c3ccccc3)n2)cc1` (stereo not drawn) [TCMDC-136464]: -29.58%.

The values above are taken from paper PMC4552634, “A New Set of Chemical Starting Points with Plasmodium falciparum Transmission-Blocking Potential for Antimalarial Drug Discovery” (PLoS ONE, 2015).
